# Compounds with a hit are over-represented: about 1.8% of the library has one in this group of screens.
# TLR4 MyD88 comp: inhibitors of TLR4-MyD88 association in cells, primary screen, cell-based, HeLa CL3-4, BLA complementation, FRET ratio | Toll-like receptor 4 (Homo sapiens) + Myeloid differentiation primary response protein … | inhibition, % at 8.4 µM | 200,000 compounds, 0.18% hits | HeLa CL3-4 TLR4/MyD88 BLA complementation; in the data active means inhibition above about 25%;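 further: 0% = vehicle and 100% = reference inhibitor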
# Rtt109 Vps75: inhibitors of C. albicans Rtt109/Vps75 HAT, primary screen, biochemical, ThioGlo CoA-SH fluorescence, plate reader | purified Rtt109/Vps75, 4 h | inhibition, % at 34.9 µM | 330,000 compounds, 0.16% hits | AID 540336, 2011;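 active means inhibition of at least 50% in every replicate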
# Target sequence (Q5AAJ8 whole entry, looked up): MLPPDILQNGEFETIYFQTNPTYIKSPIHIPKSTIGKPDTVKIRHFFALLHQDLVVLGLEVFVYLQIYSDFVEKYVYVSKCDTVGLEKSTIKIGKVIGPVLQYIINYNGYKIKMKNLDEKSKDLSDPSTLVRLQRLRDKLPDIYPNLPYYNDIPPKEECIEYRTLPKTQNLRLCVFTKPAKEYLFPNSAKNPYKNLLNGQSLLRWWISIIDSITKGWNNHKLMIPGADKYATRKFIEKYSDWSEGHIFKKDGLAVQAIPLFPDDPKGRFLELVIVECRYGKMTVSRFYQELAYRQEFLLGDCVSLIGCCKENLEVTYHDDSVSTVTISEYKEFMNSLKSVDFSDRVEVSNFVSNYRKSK
# TLR9-MyD88 block: inhibitors of TLR9-MyD88 association in cells, primary screen, cell-based, CHO, BLA complementation, fluorescence; CCF4 FRET ratio; inhibition, % at 4.98 µM; 340,000 compounds, 0.21% hits;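 active means inhibition above the mean over all tested compounds plus 3 SD, cut at about 21% in these data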;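 further: 0% = DMSO only wells and 100% = clavulanate BLA inhibitor control wells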
# LANA-H2B inh: blockers of LANA interaction with H2A/H2B – biochemical, FP readout, HTS, primary screen; cell-free LANA-H2A/H2B peptide, fluorescence polarization; 320,000 compounds, 0.6% hits; inhibition, % (concentration not given with the values); Protein LANA1 (Human herpesvirus 8 type P (isolate GK18)), Q9QR71; in the data active means inhibition mostly above about 10%, no sharp cut-off; inactive means mostly below about 6.7%
# NOD2 RIPK2 PPI: NOD2-RIPK2 binding disruptors in cells, primary screen, fluorescence, CHO cells, BLA complementation; CCF4 ratio; Receptor-interacting serine/threonine-protein kinase 2 (Homo sapiens), O43353; AID 624267, 2012; inhibition, % at 4.98 µM; 360,000 compounds, 0.38% hits; in the data active means inhibition above about 21%;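 further: 0% = vehicle only and 100% = reference blocker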
# HTR2A ag: mouse Htr2a agonists via beta-arrestin recruitment, primary screen, cell-based, luminescence. 5-hydroxytryptamine receptor 2A (Mus musculus), P35363. CHO-K1 mHTR2A beta-arrestin complementation; percent of 30 µM serotonin response. activation, % at 7.6 µM. 360,000 compounds, 0.66% hits;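 active means activation above a run cutoff, the mean activation of all tested compounds plus 3 SD, cut at about 14% in these data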;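 further: 0% = plate median of compound wells and 100% = 30 µM serotonin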
# The depositor's hits bear a star; i = inactive; / = not tested or not shown; + = active, no number.
SMILES,TLR4 MyD88 comp,Rtt109 Vps75,TLR9-MyD88 block,LANA-H2B inh,NOD2 RIPK2 PPI,HTR2A ag
N#CC1(NC(=O)COC(=O)C2CCN(S(=O)(=O)c3ccc4c(c3)OCCO4)CC2)CCCCC1,/,15,0,/,-9,-3
Cc1ccccc1-n1c(SCC(=O)NC2CC2)nc2ccccc2c1=O,/,/,0,/,-5,2
CC(C)(C)c1ccc(C(=O)NCCC(=O)N2CCCC2)cc1,/,4,-2,-3,5,6
O=C(C1CC(=O)N(c2ccc(Cl)cc2)C1)N1CCOCC1 (stereo unspecified),/,-5,0,28*,-8,14
Cc1onc(C(=O)Nc2ccc(OC(F)(F)F)cc2)c1[N+](=O)[O-],/,0,3,-1,-4,-7
Cc1ccc(S(=O)(=O)N2CC3=C(C2)C2CC2(C)C3)cc1 (stereo unspecified),/,/,/,/,-13,-4
COc1cc(/C=C/C(=O)OC(C)C(=O)Nc2c(C)n(C)n(-c3ccccc3)c2=O)ccc1O (stereo unspecified),/,-3,5,119*,3,10
CC(=O)Oc1ccccc1C(=O)Oc1ccccc1C(=O)O,/,-5,-3,1,-15,-4
Oc1[nH]c2ccccc2c1N=Nc1ccc(F)cc1,0,-6,12,-4,6,2
COC(=O)c1ccc(NC(=O)CSc2nn3c(=O)c(C)nnc3s2)cc1,/,-48,-3,-8,-7,-1
COc1ccc(-c2nc3ccc(Br)cn3c2CC(C)(C)C)cc1OC,/,/,/,/,-6,-5
CC1(Oc2ccc(F)cc2)CCN(Cc2ccccc2OC(F)F)C1 (stereo unspecified),/,/,/,/,-7,-7
C[C@@H]1CN([C@H](C)CO)C(=O)CCCn2nncc2CO[C@H]1CN(C)Cc1cccc2c1OCCCO2,/,/,-4,/,-8,-3
CC(C)CN1CCN(Cc2ccc(CN3CCCCC3)s2)CC1CCO (stereo unspecified),6,/,-3,41*,-9,-1
Cc1ccc(C)c(N2CCN(C(=O)c3cc4ccccn4n3)CC2)c1,-9,-3,8,30*,-9,-4
Cn1c(CNC(=O)c2ccco2)nnc1SCC(=O)N1CCN(c2ccccc2F)CC1,/,1,-4,3,-7,-1
CC1(Cc2ccc(Cl)cc2)C(=O)Nc2c(Cl)ccc(Cl)c21 (stereo unspecified),/,/,/,/,-2,4
Cc1cc(NCC2CCCO2)n2c(nc3ccccc32)c1C#N (stereo unspecified),-3,5,8,2,-7,-3
CC1=CC(=C(C#N)C#N)c2ccccc2N1C,3,8,-2,46*,-17,1
Cc1cc(C)c2nc(C(F)(F)F)nc(NCCCN3CCCC3=O)c2c1,16,3,-4,19*,-4,0
CC(C)=CCc1c(-c2ccc(O)cc2O)oc2c3c(cc(O)c2c1=O)OC(C)(C)C=C3,/,/,/,23*,/,/
COc1ccc(NC(=O)COC(=O)C23CC4CC(CC(Cl)(C4)C2)C3)c(OC)c1,7,1,-8,171*,-1,-5
O=C(NCc1ccccc1)NC1(C(=O)N2CCN3CCCC3C2)CCCCC1 (stereo unspecified),2,1,-9,-2,1,-4
CCOC(=O)C1CCCN(c2nc3ccccc3nc2C(C#N)C(=O)OCCOC)C1 (stereo unspecified),12,9,3,20*,10,-7
CCc1nc2sc3c(c2c(=O)n1N)CC(C)(C)OC3,-3,-4,1,-4,-4,0
SMILES,TLR4 MyD88 comp,Rtt109 Vps75,TLR9-MyD88 block,LANA-H2B inh,NOD2 RIPK2 PPI,HTR2A ag
Cc1cc(C)cc(Cn2cc(CN3CC(N(C)C)CS3(=O)=O)nn2)c1 (stereo unspecified),/,/,/,/,4,4
O=C1CC(=O)Nc2cc(S(=O)(=O)N3CCOc4ccc(Cl)cc43)ccc2N1,/,0,-2,31*,3,-4
Cc1cc(C)c(NC(=O)CS)c(Cl)c1,9,10,-4,18*,-5,3
Cn1nc(C(C)(C)C)cc1N1C(=O)CCC1(C)C(=O)Nc1ccc2c(c1)OCCO2 (stereo unspecified),/,/,/,/,-9,4
CCOC(=O)[C@]12CCCC=C1N(Cc1ccccc1)C(=O)[C@H](CC(=O)NCCc1ccccc1OC)C2,/,/,/,/,6,-5
O=C(NCC1CCCO1)c1cccc(S(=O)(=O)Nc2ccc(F)cc2)c1 (stereo unspecified),/,-4,-10,63*,-3,-1
O=C(N/N=C/c1cccc(F)c1)c1c(O)c2ccccc2[nH]c1=O,-2,-10,10,+,1,-2
C[C@@H]1CCCCO[C@H](CN(C)C(=O)Nc2ccc(C(F)(F)F)cc2)[C@@H](C)CN([C@H](C)CO)C(=O)c2cc(NC(=O)c3ccncc3)ccc2O1,/,/,-7,/,-3,6
CC(C)Oc1ccc(CNC(=O)CCC(=O)N2CC(C)Sc3ccccc32)cc1 (stereo unspecified),/,-4,-16,27*,12,-4
O=C(Nc1cccc2ccccc12)c1cn(-c2ccccc2)nc1-c1cccs1,6,11,-2,2,-1,17*
Cc1cccc2sc(N(CCCN(C)C)C(=O)CCc3ccccc3)nc12,-3,58*,-11,/,8,-4
Cc1cc(NC(=O)CCCn2nc([N+](=O)[O-])c(Cl)c2C)no1,-6,52*,5,5,-5,3
Cc1ccc(-c2ccc(/C=C(\C#N)C(=O)Nc3cc(C)nn3-c3ccccc3)o2)cc1,9,/,/,23*,/,/
CCOc1ccc(C(=O)COC(=O)c2nn(CC)c(=O)c3ccccc23)cc1,/,-5,-1,13*,0,-7
O=C(Cc1ccc2cccnc2c1)c1ccc(O)cc1O,7,60*,6,0,-5,0
O=C(COc1ccc(Br)cc1CO)Nc1ccc(S(=O)(=O)N2CCCCC2)cc1,/,-1,-1,+,0,-8
CN(C)c1ccc(-n2cccc2/C=C/[N+](=O)[O-])cc1,7,-3,0,i,15,-7
CC(C)(C)C1CCc2c(sc(NC(=O)CSc3nnc(-c4ccccc4)o3)c2C#N)C1 (stereo unspecified),2,56*,4,2,-5,3
N#Cc1ccccc1NCc1ccccc1,7,-6,-2,15*,-11,1

# Bioassay records from PubChem BioAssay.
